Source: PubChem
ALDH1A1 inh = inhibitors of human aldehyde dehydrogenase 1A1; Purified ALDH1A1, NADH fluorescence, propionaldehyde substrate; Potency, µM (doses to about 75.3 µM), without a hit: top-dose activity, negative = inhibition, most hits filed as inhibitors; 220,000 tested, 7.3% active; AID 1030; active = well fitted inhibition curve with a large enough effect, not every such curve was filed as active; inconclusive = small, poorly fitted or top-dose-only effect, or another doubt; inactive = no such curve, though single readings can be large or run the other way;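 also: plate controls were no enzyme wells and a reference inhibitor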
Target sequence (P00352 whole entry, looked up): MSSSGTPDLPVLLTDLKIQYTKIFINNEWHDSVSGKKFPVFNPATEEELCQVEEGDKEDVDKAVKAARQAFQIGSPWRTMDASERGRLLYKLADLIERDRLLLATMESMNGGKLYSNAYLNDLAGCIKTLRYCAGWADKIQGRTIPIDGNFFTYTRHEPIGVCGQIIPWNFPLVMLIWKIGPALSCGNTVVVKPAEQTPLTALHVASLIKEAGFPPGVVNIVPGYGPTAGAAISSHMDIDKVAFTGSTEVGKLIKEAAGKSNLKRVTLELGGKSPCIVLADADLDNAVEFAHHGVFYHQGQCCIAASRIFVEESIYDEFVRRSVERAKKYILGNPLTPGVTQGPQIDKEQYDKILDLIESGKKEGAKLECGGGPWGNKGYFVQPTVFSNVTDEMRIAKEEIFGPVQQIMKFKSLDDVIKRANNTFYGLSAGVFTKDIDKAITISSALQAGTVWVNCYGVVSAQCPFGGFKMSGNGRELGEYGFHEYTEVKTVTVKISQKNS
VP16 counter = inhibits Gal4-VP16 luciferase reporter, ROR gamma counter-screen; Drosophila S2 Gal4-VP16 UAS-luciferase, luminescence, 20 h; AID 2546; Potency, µM (highest dose often 53.6 µM), for inactives: top-dose activity, negative = inhibition, usual class: inhibitors; 310,000 tested, 3.5% active;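 also: Gal4-VP16 expression switched on by copper sulfate through the metallothionein promoter; nearly all actives have a fitted effect of over 50% in size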
Sfp inh = inhibitors of Bacillus subtilis Sfp phosphopantetheinyl transferase. Biochemical Sfp PPTase activity, qHTS. AID 1490. Potency, µM, for the others: largest response in the series, negative = inhibition, hits mostly inhibitors. 310,000 tested, 3.5% active. Q9F4F7;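 also: the enzyme is Sfp with the accession as filed and its product quenches rhodamine fluorescence; 0% = enzyme reaction without inhibitor and -100% = no enzyme wells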
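After 15 min at room temperature with compound, 15 nM Sfp received 5 uM rhodamine-CoA plus 12.5 uM BHQ-2-ybbR (50 mM Hepes pH 7.6, 10 mM MgCl2). Rate came from the fluorescence difference over 30 min, ex 525/em 598 nm.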
RORgamma inh = blocks mouse ROR gamma transcriptional activity; Drosophila S2 Gal4-RORgamma UAS-luciferase reporter, 20 h; P51450; AID 2551; Potency, µM (series often up to 53.6 µM), without a hit: top-dose activity change, negative = inhibition, hits mostly inhibitors; 310,000 tested, 5.4% active; also: nearly all actives have a fitted effect of over 60% in size
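Schneider cells (Drosophila), stable Gal4 DBD–ROR gamma + UAS-luc; 1 hr cmpd preincubation; Cu2+ induction 700 uM final; 20 hr ambient; luminescence.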
PLK1 PBD inh = inhibitors of human PLK1 polo-box domain binding | P53350 | Potency, µM, inactives show max response, negative = inhibition, actives largely listed as inhibitors | AID 720504 | Plk1 PBD binding of FITC phosphopeptide, fluorescence polarization | 360,000 tested, 2.8% active; also: series mostly up to about 57 µM; nearly all actives have a fitted effect of over 65% in size
Numbers without * were called inactive; ? = inconclusive; . = not tested or not shown; [ ] = another dose, or the depositor's remark. Shown are actives, neighbours in structure and some others; about 12% of the full set was active somewhere. Unless noted, calls follow the shape of the dose curve; as a rule, active = well fitted curve in the direction sought with a large enough effect; inconclusive = small, poorly fitted or top-dose-only effect, or another doubt; inactive = no such curve, though single readings can be large; an effect the other way counts as inactive or inconclusive. Unless noted, % is scaled to controls: 0 for no effect and ±100 for the full control effect; potency is read from the fitted curve at half-maximal effect.

SMILES	ALDH1A1 inh	VP16 counter	Sfp inh	RORgamma inh	PLK1 PBD inh
Cc1cc(/C=c2\sc3nc4ccccc4n3c2=O)c(C)n1-c1ccc(C(=O)O)cc1	?	8.3%	-18.1%	3.5%	21.2µM*
Cc1nn(C)cc1/C=N\NC(=O)c1ccc2c(c1)c(C)c(C)n2Cc1ccccc1	-6.8%	?	-20.3%	15.8µM*	-16.4%
O=C(NCc1ccco1)c1ccc2c(c1)C(=O)c1ccccc1-2	28.2µM*	5.1%	11.2µM*	-22.4%	-16.6%
O=c1cc(-c2ccc(F)cc2F)[nH]c2ccc(F)cc12	-8.6%[120 µM]	-6.9%[96.6 µM]	-3.7%	38.2%[96.6 µM]	.
Cc1cccc(CNc2ccnc(-c3ccoc3)n2)c1	12.6µM*	-0.3%	50.1µM*	37.8%	.
O=C(O)Cn1nncc1-c1ccc(C(F)(F)F)cc1	.	.	.	.	1.3%
CC(C)COC(=O)NCCCOC(=O)Nc1ccccc1	22.4µM*	3.4%	6.8%	?	-4.3%
C#Cc1cccc(N2C(=O)C3C4C=CC(C3C2=O)C2C(=O)N(c3cccc(C#C)c3)C(=O)C42)c1 (centres undefined)	.	.	.	.	-6.2%
Cc1ccc(-c2nn(-c3cccc(F)c3)cc2CN2CCN(c3ccccn3)CC2)o1	?	-19.1%	39.8µM*	9.3%	-18.1%
CCN(CC)CC[n+]1ccc2c(C)c3[nH]c4ccccc4c3c(C)c2c1	1.6%[13.5 µM]	.	.	.	.
O=C(NCC1CCN(Cc2ccccc2F)CC1)Nc1cccc(Br)c1	.	12.4%	2.7%	6.0%	-4.1%
CC(C)(C)/C(O)=C/c1nc2cc(Cl)ccc2oc1=O	.	-0.2%	?	-35.8%	-3.1%
CCCN(CC(=O)Nc1ccccc1C)C(=O)/C=C/c1ccc(OC)c(OC)c1	.	.	.	.	3.3%
CN(CC(=O)NC(=O)NCc1ccco1)Cc1nc2ccccc2c(=O)[nH]1	?	3.55µM*	89.1µM*	1µM*	-21.6%
CC(CO)(CO)Nc1ncnc2ccccc12	17.1%[13.5 µM]	.	.	.	.
C[C@@H]1Cc2c(O)c(O)cc(O)c2C(=O)O1	.	-4.0%	-9.0%	20.0%	-17.5%
COc1ccc(C2NC(=S)NC3=C2CCc2cc(OC)ccc23)cc1 (centres undefined)	?	?	-11.4%	0.562µM*	?
COc1ccc(CN(N=O)C2CC(=O)N(c3ccc(OC)cc3)C2=O)cc1 (centres undefined)	.	14.1µM*	5.3%	?	-10.1%
O=C(O)c1ccc(CNC(=O)C2CCN(S(=O)(=O)c3cccs3)CC2)cc1	.	.	.	.	1.0%
CN(C)S(=O)(=O)c1cccc(NC(=O)COC(=O)/C=C/c2ccc(Br)o2)c1	8.91µM*	7.7%	?	13.0%	-18.3%
CCOc1ccccc1NC(=O)c1c(NC(=O)CNCc2ccco2)sc2c1CCC2	2.0%	5.62µM*	15.4%	?	.
CCOc1ccc(CNn2cnnc2)cc1	.	-6.1%	13.1%	-9.9%	26.7µM*
O=[N+]([O-])c1ccccc1-c1ccc(C(=S)N2CCCCC2)o1	22.4µM*	22.7%	25.1µM*	-17.8%	-19.1%
Cc1ccc(NC(=O)CCNC(=O)c2ccc(Br)cc2)cc1S(=O)(=O)N1CCOCC1	.	.	.	.	-0.9%
O=C(CCN1C(=O)/C(=C/c2ccccc2Cl)SC1=S)NC1CCCC1	.	-1.1%	11.4%	-44.6%	-9.3%
SMILES	ALDH1A1 inh	VP16 counter	Sfp inh	RORgamma inh	PLK1 PBD inh
Cc1ccc(NC(=O)c2ccc(Br)o2)cc1S(=O)(=O)N(C)C	14.1µM*	-4.5%	-15.6%	?	-13.1%
Cc1nc(N2CCCCC2)c2sc(=S)n(C)c2n1	1.5%	-2.7%	12.7%	3.4%	-16.0%
O=c1c2ccccc2ncn1Cc1ccc(Cl)c(Cl)c1	.	-18.6%	-11.8%	-5.5%	-6.4%
Cc1ccc(C(=O)Nc2ncn[nH]2)cc1	.	12.6µM*	3.9%	?	1.3%
CCc1sc(C(=O)Nc2nccs2)cc1C	.	?	6.6%	7.94µM*	-4.6%
CN(C)c1ccc(-c2c(-c3ccc4c(c3)OCO4)noc2-c2ccsc2)cn1	.	-4.5%	-2.1%	14.8%	-3.7%
O=C(CCc1nc2ccccc2[nH]1)NCc1ccc2c(c1)OCO2	-8.4%	14.2%	-3.6%	16.3%	-0.2%
COc1ccc(NC(=S)N/N=C/c2ccc(F)c(F)c2)cc1	.	5.01µM*	9.3%	3.16µM*	-11.7%
CCNC(=S)N1CCNC(=O)C1CC(=O)OC (centres undefined)	-0.5%	?	79.4µM*	25.1%	-1.7%
Nc1sccc1C(=O)c1ccccc1	?	0.0%	28.2µM*	-33.8%	-10.8%
CC(C)(C)C(=O)OCCn1c(=O)c2cc3c(=O)n(CCOC(=O)C(C)(C)C)c(=O)c3cc2c1=O	7.1%	-2.4%	16.8%	-6.3%	-6.4%
CCC(=O)N1CCc2cc(S(=O)(=O)NCCC(=O)N3CCN(c4cccc(C)c4)C(C)C3)ccc21 (centres undefined)	.	4.1%	8.3%	20.8%	6.7%
Cc1ccccc1OCc1n[nH]c(=S)n1-c1cccc(Cl)c1	.	4.47µM*	7.1%	3.98µM*	-18.6%
COc1ccccc1C(=O)NCCC(=O)NCCc1ccccc1	.	1.8%	6.0%	-0.8%	1.0%
O=C(NCc1cccnc1)c1cc(C2CCCCN2C(=O)OCCF)on1 (centres undefined)	.	.	.	.	8.0%
CCOc1cc(NC(=S)Nc2ccccc2)c(OCC)cc1NC(=O)c1ccccc1	?	10µM*	-14.1%	1.78µM*	-9.9%
O=C(Nc1ccc(NC(=O)c2ccco2)nc1)c1ccccn1	14.1µM*	1.78µM*	-19.2%	?	-4.2%
COc1cccc(-c2nc(NCc3cccs3)c3ccccc3n2)c1	-5.9%	10.5%	15.3%	56.9%	.
Cc1cccc(-n2c(Cn3nc(C)c([N+](=O)[O-])c3C)n[nH]c2=S)c1	25.1µM*	-4.7%	-6.8%	11.2µM*	-21.8%
O=C(c1ccc2c(=O)n(Cc3ccccc3Cl)c(=S)[nH]c2c1)N1CCCC1	.	?	16.0%	11.2µM*	-3.4%
Cc1c(C)n(Cc2ccccc2)c2ncnc(NN)c12	.	15.8µM*	56.2µM*	?	0.1%
